These results are taken from PubChem BioAssay (EPA / NIEHS).

Read-out in assay [1]: Urokinase-type plasminogen activator receptor (uPAR), PLAUR (gene 5329)
As to the kind of experiment: BSK_4H_uPAR: BioMAP Diversity Plus: 4H Assay for Urokinase-type plasminogen activator receptor (uPAR) Biomarker Activity (AID 2283030). To be noted: primary human endothelial cells (HUVEC); actives raise or lower the signal. The essentials: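 Cell-surface uPAR ELISA signal, measured 24 h after dosing human umbilical vein endothelial cells, was analyzed with bidirectional fitting relative to DMSO. Parallel SRB staining of total protein tracked overt cytotoxicity.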

Read-out in assay [2]: Vascular endothelial growth factor receptor 2 (Homo sapiens) (UniProt P35968)
Put plainly: BSK_4H_VEGFRII: BioMAP Diversity Plus: 4H Assay for Vascular endothelial growth factor receptor 2 (VEGFR2) Biomarker Activity (AID 2283031).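 For AC50: cell-surface VEGFR2 protein level quantified by ELISA.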 To be noted: primary human endothelial cells (HUVEC); actives raise or lower the signal. The essentials:
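ELISA read-out of VEGFRII in primary human umbilical vein endothelium, taken 24 h after chemical treatment. Responses are expressed relative to DMSO, with bidirectional fitting.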

Read-out in assay [3]: Vascular cell adhesion molecule 1 (VCAM1), VCAM1 (gene 7412)
Put plainly: BSK_4H_VCAM1: BioMAP Diversity Plus: 4H Assay for Vascular cell adhesion molecule 1 (VCAM1) Biomarker Activity (AID 2283033). To be noted: primary human endothelial cells (HUVEC); actives raise or lower the signal. In outline: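 Primary human umbilical vein endothelial cells, 4H stimulation system, treated for 24 h; cell-surface VCAM-1 quantified by ELISA. Bidirectional fitting against DMSO; cytotoxicity tracked by SRB total-protein staining in parallel cultures.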

Read-out in assay [4]: Interferon-gamma inducible Protein 10 (IP10), CXCL10 (gene 3627)
As to the kind of experiment: BSK_BE3C_IP10: BioMAP Diversity Plus: BE3C Assay for Interferon-gamma inducible Protein 10 (IP10) Biomarker Activity (AID 2283034). To be noted: primary human bronchial epithelial cells; actives raise or lower the signal. In outline: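 Primary human bronchial epithelial cells, with IP-10 measured by ELISA 24 hours after chemical dosing. Bidirectional fit against DMSO; cytotoxicity checked by SRB total protein staining in parallel cultures.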

Read-out in assay [5]: Monokine induced gamma interferon (MIG), CXCL9 (gene 4283)
Put plainly: BSK_BE3C_MIG: BioMAP Diversity Plus: BE3C Assay for Monokine induced gamma interferon (MIG) Biomarker Activity (AID 2283035). The conditions noted are these: primary human bronchial epithelial cells; actives raise or lower the signal. In outline:
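Primary human bronchial epithelial cells treated for 24 h; MIG levels measured by ELISA, fitted bidirectionally versus DMSO. Parallel SRB total-protein staining assessed cytotoxicity.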

Read-out in assay [6]: Plasminogen activator inhibitor-1 (PAI1), SERPINE1 (gene 5054)
Put plainly: BSK_BE3C_PAI1: BioMAP Diversity Plus: BE3C Assay for Plasminogen activator inhibitor-1 (PAI1) Biomarker Activity (AID 2283037). The conditions noted are these: primary human bronchial epithelial cells; actives raise or lower the signal. The essentials:
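Primary human bronchial epithelial cells (BE3C system) exposed 24 h; PAI-1 quantified by ELISA. Parallel sulforhodamine B staining of total protein flags cytotoxicity. Bidirectional fit versus DMSO.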

Read-out in assay [7]: urokinase plasminogen activator (uPA), PLAU (gene 5328)
As to the kind of experiment: BSK_BE3C_uPA: BioMAP Diversity Plus: BE3C Assay for urokinase plasminogen activator (uPA) Biomarker Activity (AID 2283038).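 For outcome: uPA protein level quantified by ELISA in cell cultures; uPA read one day after compound addition.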 To be noted: primary human bronchial epithelial cells; actives raise or lower the signal. In outline:
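Bronchial epithelial cells (human, primary); chemical 24 h; uPA by ELISA; bidirectional fit vs DMSO. SRB (0.1%, after 10% TCA fixation, 560 nm) in parallel cultures for cytotoxicity.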

Read-out in assay [8]: Urokinase-type plasminogen activator receptor (uPAR), PLAUR (gene 5329)
Put plainly: BSK_BE3C_uPAR: BioMAP Diversity Plus: BE3C Assay for Urokinase-type plasminogen activator receptor (uPAR) Biomarker Activity (AID 2283039).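 For outcome: cells exposed to compound for one day before measurement.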 To be noted: primary human bronchial epithelial cells; actives raise or lower the signal. In outline: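 Primary human bronchial epithelial cells dosed for 24 h; uPAR quantified by ELISA with bidirectional fitting against DMSO. Overt cytotoxicity assessed in parallel cultures by SRB total-protein staining (0.1% SRB, 560 nm).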

Read-out in assay [9]: Interleukin-6 (IL6), IL6 (gene 3569)
Put plainly: BSK_CASM3C_IL6: BioMAP Diversity Plus: CASM3C Assay for Interleukin-6 (IL6) Biomarker Activity for (AID 2283040). To be noted: primary human coronary artery smooth muscle cells; actives raise or lower the signal.

Read-out in assay [10]: Tissue plasminogen activator (tPA), PLAT (gene 5327)
As to the kind of experiment: BSK_BE3C_tPA: BioMAP Diversity Plus: BE3C Assay for Tissue plasminogen activator (tPA) Biomarker Activity (AID 2283041).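 For outcome: tPA level quantified by ELISA one day after compound addition.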 To be noted: primary human bronchial epithelial cells; actives raise or lower the signal. In outline: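 Primary human bronchial epithelial cells in the BE3C system, exposed to compound for 24 h. tPA was quantified by ELISA; DMSO served as baseline, with gain or loss of signal fitted. Cytotoxicity checked in parallel cultures by SRB total-protein staining.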

Read-out in assay [11]: Interleukin-8 (IL8), CXCL8 (gene 3576)
Put plainly: BSK_CASM3C_IL8: BioMAP Diversity Plus: CASM3C Assay for Interleukin-8 (IL8) Biomarker Activity (AID 2283042).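 Note: IL-8 protein level quantified by ELISA.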 To be noted: primary human coronary artery smooth muscle cells; actives raise or lower the signal.

Read-out in assay [12]: Human Leukocyte Antigen - DR isotype (HLADR), HLA-DRA (gene 3122)
Put plainly: BSK_CASM3C_HLADR: BioMAP Diversity Plus: CASM3C Assay for Human Leukocyte Antigen - DR isotype (HLADR) Biomarker Activity (AID 2283043).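 Note: cell-surface HLA-DR protein level quantified by ELISA.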 The conditions noted are these: primary human coronary artery smooth muscle cells; actives raise or lower the signal.

Read-out in assay [13]: Macrophage colony-stimulating factor (MCSF), CSF1 (gene 1435)
Put plainly: BSK_CASM3C_MCSF: BioMAP Diversity Plus: CASM3C Assay for Macrophage colony-stimulating factor (MCSF) Biomarker Activity (AID 2283044).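 Note: M-CSF protein amount quantified by ELISA after 24 h exposure.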 The conditions noted are these: primary human coronary artery smooth muscle cells; actives raise or lower the signal.

Read-out in assay [14]: Low-density lipoprotein receptor (LDLR), LDLR (gene 3949)
Put plainly: BSK_CASM3C_LDLR: BioMAP Diversity Plus: CASM3C Assay for Low-density lipoprotein receptor (LDLR) Biomarker Activity (AID 2283045).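 Note: LDLR protein level on the cell surface quantified by ELISA.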 To be noted: primary human coronary artery smooth muscle cells; actives raise or lower the signal.

Read-out in assay [15]: Monocyte Chemoattractant Protein-1 (MCP1), CCL2 (gene 6347)
Put plainly: BSK_CASM3C_MCP1: BioMAP Diversity Plus: CASM3C Assay for Monocyte Chemoattractant Protein-1 (MCP1) Biomarker Activity (AID 2283046).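 Note: MCP-1 level quantified by ELISA 24 h after dosing.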 The conditions noted are these: primary human coronary artery smooth muscle cells; actives raise or lower the signal.

A short description of assay [16]: BSK_CASM3C_Proliferation: Cell Proliferation Assessment in the BioMAP Diversity Plus: CASM3C Assay (AID 2283047).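 Note: sulforhodamine B total protein stain as relative cell number at 560 nm; sub-confluent cells exposed 48 h before staining; fitted both ways against DMSO so gain or loss of cell number.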 To be noted: primary human coronary artery smooth muscle cells.
Read-out in assay [17]: Monokine induced gamma interferon (MIG), CXCL9 (gene 4283)
Put plainly: BSK_CASM3C_MIG: BioMAP Diversity Plus: CASM3C Assay for Monokine induced gamma interferon (MIG) Biomarker Activity (AID 2283048). To be noted: primary human coronary artery smooth muscle cells; actives raise or lower the signal.

Read-out in assay [18]: serum amyloid A (SAA), SAA1 (gene 6288)
Put plainly: BSK_CASM3C_SAA: BioMAP Diversity Plus: CASM3C Assay for serum amyloid A (SAA) Biomarker Activity (AID 2283049).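 Note: SAA protein level quantified by ELISA.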 The conditions noted are these: primary human coronary artery smooth muscle cells; actives raise or lower the signal.

Read-out in assay [19]: Transforming growth factor beta 1 (TGFb1), TGFB1 (gene 7040)
As to the kind of experiment: BSK_BE3C_TGFb1: BioMAP Diversity Plus: BE3C Assay for Transforming growth factor beta 1 (TGFb1) Biomarker Activity (AID 2283036). To be noted: primary human bronchial epithelial cells; actives raise or lower the signal. In outline: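 Primary human bronchial epithelial cells dosed with chemical; TGF-b1 measured by ELISA 24 h after dosing. Bidirectional curve fitting against DMSO negative control; SRB total-protein staining in parallel cultures gauged cytotoxicity.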

Structures are written as SMILES. Values joined by “and” are separate entries in the source; they are usually repeats but may differ in a detail not shown here. Equal entries are not always repeated. Some compounds were tested as several samples or in several runs, with calls that do not always agree. Active and inactive are the calls of the source. Rule for the calls: active = hit-call score of the fitted dose curve at least 0.9, where 1 is the maximum; inactive = score below 0.9.

For the molecule `CC(CCC(=O)O)(c1ccc(O)cc1)c1ccc(O)cc1`, the result in assay [1], in assay [2], in assay [3], in [4], in assay [5] and in assay [6] was inactive. The result in assay [7], in assay [8], in [9], in assay [10], in assay [11] and in assay [12] was inactive. The outcome in assay [13], in assay [14], in [15], in assay [16], in [17] and in assay [18] was inactive.

What is called AC50 is the concentration giving half of the maximal activity seen. On to `C[N+](C)(C)CCCNS(=O)(=O)C(F)(F)C(F)(F)C(F)(F)C(F)(F)C(F)(F)C(F)(F)C(F)(F)C(F)(F)F`, for which the outcome in assay [1], in [2], in [3], in assay [5], in assay [6] and in assay [7] was inactive. For the same molecule, the result in [8], in [9], in assay [11], in [12], in assay [13] and in assay [15] was inactive. Also, the result in assay [16], in assay [17] and in assay [18] was inactive. The AC50 was 30 µM (active) and 43.7 µM (active) in assay [4]; 1.1 µM (active) in assay [7]; 17.1 µM (active) and 18.5 µM (active) in assay [10]; 16.8 µM (active) in [13]; 19.5 µM (active) and 26.4 µM (active) in assay [14]; 7.89 µM (active) in [18].

With `O=C(O)C(F)(F)C(F)(F)C(F)(F)C(F)(F)C(=O)O`, the outcome in [1], in assay [2], in assay [3], in assay [4], in assay [5] and in [6] was inactive. For the same molecule, the result in [7], in assay [8], in assay [9], in assay [10], in assay [11] and in assay [12] was inactive. In addition, the outcome in assay [13], in assay [14], in [15], in assay [16], in [17] and in assay [18] was inactive.

On to `CC/C=C\C/C=C\C/C=C\CCCCCCCC(=O)OC`, for which the AC50 in assay [1] was 30.9 µM (active); in assay [3] it was 29 µM (active); in assay [4] it was 11.8 µM (active); in assay [5], 29.6 µM (active); in assay [19], 9.17 µM (active); in assay [6], 25.5 µM (active). For the same molecule, the AC50 was 29.8 µM (active) in [7]; 28.8 µM (active) in assay [8]; 31.5 µM (active) in [9]; 9.51 µM (active) in [10]; 32.2 µM (active) in assay [11]; 12.1 µM (active) in assay [12]. The AC50 in [13] is 22.6 µM (active); in assay [14], 28.7 µM (active); in assay [15], 29.7 µM (active); in assay [16] it was 8.6 µM (active); in [17] it was 29.3 µM (active); in [18], 26 µM (active). In assay [2], the result was inactive.

For `C=CC(=O)OCCCCCCCC(C)C`, the result in assay [1], in [2], in assay [4], in assay [5], in assay [19] and in [6] was inactive. The outcome in assay [7], in [8], in assay [9], in assay [10], in assay [11] and in assay [12] was inactive. In addition, the outcome in [13], in assay [14], in assay [15], in assay [16], in assay [17] and in assay [18] was inactive. Moreover, the AC50 in assay [3] was 15.7 µM (active).

Turning to `CCCCCCCCCCCC(=O)N(C)CC(=O)O`, the AC50 is 19.5 µM (active) and 13.4 µM (active) in assay [1]; 9.25 µM (active) and 120 nM (active) in [2]; 3.87 µM (active) and 2.41 µM (active) in [3]; 30.9 µM (active) in [17]. The outcome in assay [4], in assay [5], in assay [6], in assay [7], in assay [8] and in assay [9] was inactive. Besides, the outcome in assay [10], in assay [11], in assay [12], in assay [13], in assay [14] and in [15] was inactive. Further, the result in assay [16], in assay [17] and in assay [18] was inactive.

With `Cc1ccc([N+](=O)[O-])cc1N`, the outcome in assay [1], in [2], in [3], in [4], in assay [5] and in assay [19] was inactive. Also, the result in assay [6], in [7], in assay [8], in [9], in assay [10] and in assay [11] was inactive. Besides, the outcome in assay [12], in assay [13], in [14], in assay [15], in [16] and in assay [17] was inactive. Moreover, the outcome in assay [18] was inactive.
